Screening results from PubChem BioAssay.
Shown are actives, neighbours in structure and some others; about 5.2% of the full set was active somewhere.
Coupling enz: counter-screen for Giardia aldolase inhibitors: coupling enzyme system; coupling enzyme system counterscreen, AmpLite Red fluorescence; activity change, negative = inhibition, % at 58.2 µM, hits read low; 290,000 tested, 0.67% active; AID 2472; in the data active = activity change below about -30%
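First, compound is pin-transferred into glyceraldehyde-3-phosphate coupling-enzyme reagent at 57.5 uM final and held 10 min at RT. Next, substrate, coupling system and AmpLite Red are added. After 20 min RT, fluorescence (525/598 nm) is read.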
Tau fibril FP: blocks human tau fibril formation measured by polarization | P10636 | K18 P301L tau heparin fibrillization, Alexa594 FP, 6 h | Potency, µM (top dose mostly 57.7 µM), inactives show top-dose activity, negative = inhibition, most hits filed as inhibitors | 280,000 tested, 0.39% active | AID 1468; also: potency is read from the fitted curve at half-maximal effect; nearly all actives have a fitted effect of over 55% in size
Target sequence (P10636 561-689 P618L limits assumed): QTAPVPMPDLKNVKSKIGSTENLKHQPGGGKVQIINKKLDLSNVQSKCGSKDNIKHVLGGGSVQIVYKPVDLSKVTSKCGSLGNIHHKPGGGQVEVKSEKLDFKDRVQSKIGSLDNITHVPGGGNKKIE
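Steps: dispense K18 P301L tau (15 uM plus 0.24 uM Alexa 594 tracer, final) in pH 7 sodium acetate; add compound; add heparin (20 uM final); incubate 6 hr, 37 C; add ThT (30 uM final); after 1 hr ambient, read FP.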
Tau fibril ThT: inhibitors of human tau fibril formation, thioflavin T binding; P10636; recombinant tau K18 P301L, heparin-induced fibrillization, ThT fluorescence; Potency, µM (highest dose often 57.4 µM), for inactives: at the top dose activity, negative = inhibition, most hits filed as inhibitors; 270,000 tested, 2.1% active; AID 1460; also: potency is read from the fitted curve at half-maximal effect; nearly all actives have a fitted effect of over 55% in size
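Tau K18 P301L fragment (15 uM unlabeled plus 0.24 uM Alexa 594-labeled) in 100 mM sodium acetate pH 7 with compound, fibrillization induced by 20 uM heparin for 6 hr at 37 C. Thioflavin T (30 uM) added, fluorescence read after 1 hr (ex 450, em 510 nm).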
Tau fluor cs: counter-screen for tau fibril formation inhibitors; tau K18 P301L Alexa594 fluorescence, heparin fibrillization; Potency, µM (top dose mostly 57.7 µM), without a hit: at the highest dose activity change, negative = decrease; 280,000 tested, 0.93% active; also: potency is read from the fitted curve at half-maximal effect; nearly all actives have a fitted effect of over 55% in size
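Human tau K18 P301L (15 uM unlabeled, 0.24 uM Alexa 594-labeled) in 100 mM sodium acetate pH 7 with 20 uM heparin, 6 hr at 37 C. ThT 30 uM added, 1 hr ambient; Alexa 594 FP and total fluorescence read at 555/632 nm.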
Sfp inh: inhibitors of Bacillus subtilis Sfp phosphopantetheinyl transferase; Q9F4F7; Biochemical Sfp PPTase activity, qHTS; Potency, µM, for inactives: largest response in the series, negative = inhibition, usual class: inhibitors; 310,000 tested, 3.5% active; AID 1490;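 also: the enzyme is Sfp with the accession as filed and its product quenches rhodamine fluorescence; potency is read from the fitted curve at half-maximal effect; 0% = enzyme reaction without inhibitor and -100% = no enzyme wells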
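Buffer: 50 mM Hepes-Na pH 7.6, 10 mM MgCl2, 0.01% Nonidet P-40, 0.01% BSA. Enzyme 15 nM, pre-exposed to compound 15 min; substrates then added and fluorescence change tracked over 30 min.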
An asterisk follows results filed as active; ? = inconclusive; nt = no result given; [ ] = another dose, or the depositor's remark. Unless noted, calls follow the shape of the dose curve; as a rule, active = well fitted curve in the direction sought with a large enough effect; inconclusive = small, poorly fitted or top-dose-only effect, or another doubt; inactive = no such curve, though single readings can be large; an effect the other way counts as inactive or inconclusive. Unless noted, % is scaled to controls: 0 for no effect and ±100 for the full control effect.

SMILES	Coupling enz	Tau fibril FP	Tau fibril ThT	Tau fluor cs	Sfp inh
Cc1ccc(OCC(=O)N/N=C/c2cc([N+](=O)[O-])ccc2N2CCCCC2)cc1	0	12%	-9%	-16%	18%
COc1ccc(C2=Nc3ccccc3N(CC(=O)Nc3cccc(C(C)=O)c3)C(=O)C2)cc1	nt	?	-12%	?	nt
O=[N+]([O-])c1ccc(O)c(/C=N/NC(=S)Nc2ccc(Cl)cc2Cl)c1	-4	13%	nt	?	-20%
CCC(=O)Nc1ccc(-c2cc(-c3ccccc3)nc(-c3ccc(NC(=O)CC)cc3)n2)cc1	1	11µM*	-8%	?	14%
CCn1c2ccccc2c2nn(C)c(=N)nc21	3	9%	7%	7%	11%
N#Cc1c2c(c(=S)n(-c3ccccc3)c1N)CCCC2	-26	-4%	?	-10%	32µM*
O=C(c1cccs1)[C@@H]1[C@@H]2C(=O)N(Cc3ccc4c(c3)OCO4)C(=O)[C@@H]2C2c3ccccc3C=CN21 (stereo partly drawn)	-38*	?	22µM*	?	-3%
CC(=O)Nc1csc2ccccc12	2	-1%	-4%	1%	15%
CCc1ccccc1NC(=O)Cn1c(=O)ccc2cc(S(=O)(=O)N3CCCC3)ccc21	nt	-5%	-16%	-14%	nt
Fc1ccc(-n2c(-c3ccco3)n[nH]c2=S)cc1	2	nt	nt	nt	79µM*
COc1ccc(S(=O)(=O)NNC(N)=S)cc1	3	-12%	0%	3%	28µM*
CCOC(=O)c1ccc(OCC2c3cc(OC)c(OC)cc3CCN2C(=O)Cc2ccc(F)cc2)cc1 (stereo not drawn)	nt	-3%	-5%	-12%	nt
CCc1ccc(NC(=O)C(=O)NCCc2sc(-c3ccc(C)cc3)nc2C)cc1	nt	-6%	?	-8%	nt
COc1ccc(NC(=O)c2ccco2)cc1N	-41*	-6%	-16%	-10%	-3%
Cc1[nH]oc(=O)c1N=Nc1ccccc1	4	?	25µM*	-16%	-22%
Cc1ccc(C(=O)c2c(C)oc3c2C(=O)C(=O)c2ccccc2-3)cc1	-79*	?	3.5µM*	-27%	50µM*
COc1cccc(Nc2nc(NCCO)c3ccccc3n2)c1	-7	4%	0%	-13%	20µM*
O=C(O)CN1C(=O)/C(=C\c2cc([N+](=O)[O-])ccc2OCc2ccccc2Cl)SC1=S	12	nt	nt	nt	79µM*
C=CCOC(=O)Nc1c(C(=O)OC)[nH]c2ccccc12	-2	8%	-16%	-22%	-9%
C(=N\Nc1ccccc1)/c1ccc(N2CCOCC2)cc1	1	12%	35µM*	?	-2%
Cc1ccc(CSc2nc3cccnc3n2Cc2ccc(C(=O)NCCc3cccs3)cc2)cc1	nt	-5%	2%	-17%	nt
Cc1cccc(-c2n[nH]c(=S)n2/N=C/C=C/c2ccco2)c1	-2	-9%	?	?	?
Cc1ccc2c(CC(=O)N(Cc3ccc(Cl)cc3)Cc3ccco3)coc2c1	nt	-6%	?	-23%	nt
CN1C(=O)/C(=C/c2coc3ccc(O)cc3c2=O)SC1=S	3	-2%	?	-18%	3%
Cc1ccc(N/N=C(\C#N)C(N)=S)cc1C	1	3%	?	-23%	56µM*
SMILES	Coupling enz	Tau fibril FP	Tau fibril ThT	Tau fluor cs	Sfp inh
CCc1nn(CC(=O)NCCCOC)c(=O)c2cc3occc3n12	nt	-2%	-1%	0%	nt
CC(C)CC(=O)/C(=C/c1ccc(N(C)C)cc1)n1cncn1	-2	nt	nt	nt	10%
CC(=O)Nc1ccc(-c2ccc(NC(C)=O)cc2)cc1	-2	12%	-6%	2%	19%
Cc1[nH]c2ccccc2c1/C=N/NC(=O)c1cc(-c2cccs2)[nH]n1	-6	?	5.6µM*	13µM*[quencher]	-6%
CC(=O)c1ccc(NC(=O)c2ccc3nc(-c4ccco4)c(-c4ccco4)nc3c2)cc1	-30*	-14%	13µM*	?	13µM*
Cc1ccc2c(-c3csc(N)n3)c[nH]c2c1	-1	nt	nt	nt	-19%
